Common to all, as to test: NCI-60 one-dose screen, 48 h (100 = growth as untreated, 0 = no growth, -100 = all killed)
The test system of one assay is SK-MEL-2 melanoma. The note with it: 10 µM unless noted.
In the next assay the test system is EKVX NSCLC. The note with it: 10 µM unless noted.
The test system of a further assay is SN12C renal. The following applies: 10 µM unless noted.
The next assay deals with UO-31 renal. The following applies: 10 µM unless noted.
A further assay concerns TK-10 renal. The note with it: 10 µM unless noted.
A further assay relates to ACHN renal. The following applies: 10 µM unless noted.
For the next assay, the system named is CAKI-1 renal. The note with it: 10 µM unless noted.
The next assay deals with A498 renal. The following applies: 10 µM unless noted.
A further assay has as its system CCRF-CEM leukemia. The note with it: 10 µM unless noted.
The next assay has as its system MOLT-4 leukemia. The following applies: 10 µM unless noted.
The next assay deals with SR leukemia. The following applies: 10 µM unless noted.
The test system of another assay is RPMI-8226 leukemia. The note with it: 10 µM unless noted.
Another assay has as its system OVCAR-8 ovarian. The note with it: 10 µM unless noted.
Another assay concerns OVCAR-5 ovarian. The note with it: 10 µM unless noted.
Another assay deals with OVCAR-4 ovarian. The following applies: 10 µM.
The test system of a further assay is SK-OV-3 ovarian. The note with it: 10 µM unless noted.
Another assay deals with IGROV1 ovarian. The following applies: 10 µM unless noted.
The next assay has as its system OVCAR-3 ovarian. The following applies: 10 µM unless noted.
A further assay relates to HS 578T breast. The following applies: 10 µM unless noted.
The subject of the next assay is NCI/ADR-RES ovarian. The following applies: 10 µM unless noted.

The panel holds about 83,000 compounds, 20% with a hit somewhere; the sample as a whole holds those more often.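 Cells were grown in 96-well plates and exposed to the test compound at a single concentration for 48 hours; results are reported as percent growth, with values below 10 considered active.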 Values without a mark were called inactive. The source made the active and inactive calls.

Consider `CC(C)C1=NOC(=O)C1=Cc1cn(-c2ccccc2)nc1-c1cccc([N+](=O)[O-])c1`, for which the growth is 101% in the assay on SK-MEL-2 melanoma; 99.3% in the assay with EKVX NSCLC; 78.3% in the assay on SN12C renal; 74.3% in the assay on UO-31 renal; 89.5% with TK-10 renal; 99.2% in the assay on ACHN renal. Besides, the growth with CAKI-1 renal was 64.6%; in the assay with A498 renal, 76.3%; in the assay on CCRF-CEM leukemia, 2.68% (active); in the assay with MOLT-4 leukemia, 3.44% (active); in the assay with SR leukemia, -20.9% (active); in the assay on RPMI-8226 leukemia it was -26.8% (active). Besides, the growth with OVCAR-8 ovarian is 58%; in the assay on OVCAR-5 ovarian it was 106%; with OVCAR-4 ovarian it was 103%; in the assay on SK-OV-3 ovarian, 117%; in the assay on IGROV1 ovarian, 70.4%; with OVCAR-3 ovarian, 89.3%. The growth with HS 578T breast is 29.7%; in the assay with NCI/ADR-RES ovarian, 97%.

With `CCCCCCNC(=O)Nc1ncnc2c1ncn2-c1ccccc1`, the growth was 91.3% with SK-MEL-2 melanoma; 92.2% in the assay on EKVX NSCLC; 97.3% in the assay with SN12C renal; 58.4% in the assay on UO-31 renal; 94% with TK-10 renal; 90.7% in the assay with ACHN renal. Further, the growth was 85.8% with CAKI-1 renal; 83.1% in the assay with A498 renal; 103% in the assay with CCRF-CEM leukemia; 102% with MOLT-4 leukemia; 99.5% in the assay with SR leukemia; 91.4% in the assay with RPMI-8226 leukemia. The growth in the assay with OVCAR-8 ovarian is 91.3%; in the assay on OVCAR-5 ovarian, 88.9%; in the assay with OVCAR-4 ovarian, 85.3%; in the assay on SK-OV-3 ovarian, 87.5%; in the assay on IGROV1 ovarian, 88.1%; in the assay with OVCAR-3 ovarian, 111%. The growth was 97.6% in the assay on HS 578T breast and 91.1% in the assay with NCI/ADR-RES ovarian.

Turning to `C#CCC(C(=O)OCC)C(=O)OCC`, the growth with SK-MEL-2 melanoma is 107%; in the assay with EKVX NSCLC, 95.1%; in the assay with SN12C renal, 109%; in the assay with UO-31 renal it was 85%; in the assay with TK-10 renal, 98.7%; in the assay with ACHN renal, 102%. Also, the growth with CAKI-1 renal is 93.6%; with A498 renal, 94.6%; in the assay with CCRF-CEM leukemia, 104%; in the assay with MOLT-4 leukemia, 100%; in the assay on SR leukemia, 99.9%; in the assay on RPMI-8226 leukemia, 102%. Moreover, the growth was 105% in the assay on OVCAR-8 ovarian; 94.9% with OVCAR-5 ovarian; 128% in the assay on OVCAR-4 ovarian; 99.5% in the assay on SK-OV-3 ovarian; 117% in the assay with IGROV1 ovarian; 103% with OVCAR-3 ovarian. Also, the values for the growth with HS 578T breast and in the assay on NCI/ADR-RES ovarian were 104% and 105%, respectively.

`CCOC(=O)C(=Cc1ccccc1[N+](=O)[O-])C(=O)OCC`: the growth in the assay on SK-MEL-2 melanoma was 12%; with EKVX NSCLC, 68.6%; with SN12C renal, 24.5%; with UO-31 renal it was 41.5%; with TK-10 renal it was 22.1%; with ACHN renal it was 16.9%. Further, the growth in the assay on CAKI-1 renal is 24.1%; with A498 renal, 122%; in the assay on CCRF-CEM leukemia, 2.19% (active); in the assay on MOLT-4 leukemia, 11.1%; in the assay on SR leukemia, -10% (active); with RPMI-8226 leukemia it was 10.7%. The growth was 12.2% in the assay on OVCAR-8 ovarian; -31.5% (active) with OVCAR-5 ovarian; 24.7% with OVCAR-4 ovarian; 62.4% in the assay on SK-OV-3 ovarian; 37.8% with IGROV1 ovarian; -20.7% (active) with OVCAR-3 ovarian. Also, the figures for the growth in the assay on HS 578T breast and in the assay on NCI/ADR-RES ovarian were 47.2% and -29.4% (active), respectively.

Turning to `Cc1ccc2c(c1)C(C)Cc1c(Cl)ncnc1N2C` (stereo not given), the growth in the assay with SK-MEL-2 melanoma is -21.4% (active); in the assay with EKVX NSCLC, 22.2%; with SN12C renal, 32.8%; with UO-31 renal, 18%; in the assay with TK-10 renal, 18.3%; with ACHN renal, 32%. For the same compound, the growth was 31% in the assay on CAKI-1 renal; -19.2% (active) in the assay with A498 renal; 49.7% in the assay with CCRF-CEM leukemia; 13.6% with MOLT-4 leukemia; 22.6% in the assay with SR leukemia; 28.2% in the assay with RPMI-8226 leukemia. For the same compound, the growth in the assay with OVCAR-8 ovarian was 11.9%; with OVCAR-5 ovarian, 40.4%; in the assay on OVCAR-4 ovarian, 19.5%; in the assay on SK-OV-3 ovarian, 15.7%; with IGROV1 ovarian, 61%; with OVCAR-3 ovarian it was 6.8% (active). The growth is 32.7% in the assay on HS 578T breast and 10.7% in the assay on NCI/ADR-RES ovarian.

As to `Cn1cc(-c2noc(-c3cn(C)c4ncccc34)n2)c2cc(Cl)ccc21`, the growth is 97.3% in the assay with SK-MEL-2 melanoma; 89.3% in the assay with EKVX NSCLC; 92.1% in the assay with SN12C renal; 78.9% with UO-31 renal; 89.5% in the assay on TK-10 renal; 89.3% in the assay on ACHN renal. Besides, the growth in the assay with CAKI-1 renal is 86.6%; in the assay with A498 renal, 82.7%; in the assay on CCRF-CEM leukemia, 99.8%; with MOLT-4 leukemia it was 96.1%; in the assay with SR leukemia it was 82.2%; with RPMI-8226 leukemia, 96.6%. Moreover, the growth in the assay with OVCAR-8 ovarian was 96%; in the assay on OVCAR-5 ovarian, 79.7%; in the assay on OVCAR-4 ovarian it was 98.3%; with SK-OV-3 ovarian, 89%; with IGROV1 ovarian it was 99.8%; with OVCAR-3 ovarian it was 109%. The results for the growth with HS 578T breast and in the assay with NCI/ADR-RES ovarian were 111% and 89.8%, respectively.

As to `COc1ccc(N(c2nc(-c3ccc([N+](=O)[O-])cc3)cs2)C(C)C)cc1`, the growth in the assay with SK-MEL-2 melanoma was 92.1%; in the assay with EKVX NSCLC, 65.8%; with SN12C renal it was 91.4%; in the assay on UO-31 renal it was 69.3%; with TK-10 renal, 88.9%; in the assay on ACHN renal it was 89%. Besides, the growth was 62.6% with CAKI-1 renal; 59.5% in the assay with A498 renal; 62.5% in the assay on CCRF-CEM leukemia; 68.5% in the assay with MOLT-4 leukemia; 66.5% with SR leukemia; 52.7% with RPMI-8226 leukemia. Moreover, the growth is 89.6% in the assay on OVCAR-8 ovarian; 109% in the assay on OVCAR-5 ovarian; 70% with OVCAR-4 ovarian; 81.7% in the assay on SK-OV-3 ovarian; 80.4% in the assay with IGROV1 ovarian; 81.1% in the assay with OVCAR-3 ovarian. In addition, the figures for the growth in the assay with HS 578T breast and in the assay with NCI/ADR-RES ovarian were 85% and 86.2%, respectively.

`CCCCC(CC)COC(=O)C[N+](C)(C)CCOC(c1ccccc1)c1ccccc1` (stereo not given): the growth was -26.9% (active) in the assay on SK-MEL-2 melanoma; 57.9% in the assay on EKVX NSCLC; 43.2% with SN12C renal; 95.6% in the assay with UO-31 renal; 53.7% in the assay with TK-10 renal; 101% with ACHN renal. Also, the growth is 97.4% with CAKI-1 renal; 101% with A498 renal; 20.4% in the assay on CCRF-CEM leukemia; 40.7% in the assay with MOLT-4 leukemia; -30.2% (active) in the assay on SR leukemia; -61% (active) in the assay with RPMI-8226 leukemia. Further, the growth in the assay on OVCAR-8 ovarian is 48.8%; in the assay with OVCAR-5 ovarian, 75.6%; with OVCAR-4 ovarian, 22.9%; in the assay with SK-OV-3 ovarian it was 59%; with IGROV1 ovarian, -0.732% (active); with OVCAR-3 ovarian, 19.2%. For the same compound, the growth in the assay on HS 578T breast is 69.7%; with NCI/ADR-RES ovarian, 99.1%.

Values taken from PubChem BioAssay (NCI).
